{"source": "the supplement of paper PMC11634586", "note": "Structures can show the parent of a compound that is named as a salt. Unmarked numbers belong to inactive results.", "data": [{"test_system": "NCI-H1688", "experiment": "inhibition of cell viability relative to untreated control (fraction); higher = stronger growth inhibition, active = 0.5 or more", "conditions": "30 µM; 24 h", "how_it_was_run": "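Compounds from a natural compound library (TargetMol) were tested at 30 µM on NCI-H1688 small cell lung cancer cells for 24 h at 37°C under 5% CO2. Cell Counting Kit-8 absorbance at 450 nm, read in triplicate, gave the viability. The values express inhibition of cell viability as a fraction relative to untreated cells.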", "values": [{"smiles": "O=C(O)c1cc(O)c(O)c(O)c1", "note": "[Gallic acid]", "inhibition of cell viability": 0.44}, {"smiles": "NCCc1ccc(O)c(O)c1", "note": "[Dopamine hydrochloride]", "inhibition of cell viability": 0.0465}, {"smiles": "NCCCC(=O)O", "note": "[4-Aminobutyric acid]", "inhibition of cell viability": -0.231}, {"smiles": "O=C1c2c(O)cc(O)cc2O[C@H](c2cc(O)c(O)c(O)c2)[C@H]1O", "note": "[Dihydromyricetin]", "inhibition of cell viability": "0.596 (active)"}, {"smiles": "OCc1ccccc1O[C@@H]1O[C@H](CO)[C@@H](O)[C@H](O)[C@H]1O", "inhibition of cell viability": -0.21}, {"smiles": "CC(C)(CO)C(O)C(=O)NCCCO", "note": "(configuration not stated) [Panthenol]", "inhibition of cell viability": 0.0837}, {"smiles": "Cc1cc(O)c2c(c1)C(=O)c1cccc(O)c1C2=O", "note": "[Chrysophanic Acid]", "inhibition of cell viability": -0.28}, {"smiles": "Oc1cc(O)c2c(c1)O[C@H](c1ccc(O)c(O)c1)[C@H](O)C2", "note": "[Epicatechin]", "inhibition of cell viability": 0.0727}, {"smiles": "Oc1ccc(CC2NCCc3cc(O)c(O)cc32)cc1", "note": "(configuration not stated) [Demethyl]", "inhibition of cell viability": 0.182}, {"smiles": "O=C(O)CCCCCCCC(O)C(O)CCCCCCO", "note": "(configuration not stated) [Aleuritic Acid]", "inhibition of cell viability": -0.54}, {"smiles": "Cn1c(=O)c2[nH]cnc2n(C)c1=O", "note": "[Aminophylline]", "inhibition of cell viability": "0.644 (active)"}, {"smiles": "COc1cc(CO)ccc1O", "note": "[Vanillyl Alcohol]", "inhibition of cell viability": -0.235}, {"smiles": "OC[C@H]1O[C@H](O[C@H]2O[C@H](CO)[C@@H](O)[C@H](O)[C@H]2O)[C@H](O)[C@@H](O)[C@@H]1O", "note": "[D-(+)-Trehalose dihydrate]", "inhibition of cell viability": 0.249}, {"smiles": "O=c1[nH]cnc2c1ncn2[C@@H]1O[C@H](CO)[C@@H](O)[C@H]1O", "note": "[Inosine]", "inhibition of cell viability": 0.0115}, {"smiles": "C[N+](C)(C)CC(O)CC(=O)[O-]", "note": "(stereo not drawn) [L(-)-Carnitine]", "inhibition of cell viability": 0.123}, {"smiles": "O=Cc1ccc(O)c(O)c1", "note": "[Protocatechualdehyde]", "inhibition of cell viability": 0.314}, {"smiles": "CCOC(=O)C1=C[C@]2(CC)CCCN3CCc4c(n1c1ccccc41)[C@@H]32", "note": "[Vinpocetine]", "inhibition of cell viability": -0.174}, {"smiles": "CO[C@H]1C[C@H](O[C@H]2[C@H](C)O[C@@H](O[C@@H]3/C(C)=C/C[C@@H]4C[C@@H](C[C@]5(C=C[C@H](C)[C@@H](C6CCCCC6)O5)O4)OC(=O)[C@@H]4C=C(C)[C@@H](O)[C@H]5OC/C(=C\\C=C\\[C@@H]3C)[C@]54O)C[C@@H]2OC)O[C@@H](C)[C@@H]1O", "note": "[Doramectin]", "inhibition of cell viability": "0.993 (active)"}, {"smiles": "Nc1nc(=O)c2c([nH]1)NCC(CNc1ccc(C(=O)N[C@@H](CCC(=O)O)C(=O)O)cc1)N2C=O", "note": "(some centres not stated) [Calcium folinate]", "inhibition of cell viability": 0.028}, {"smiles": "CC(=O)C1=C(O)C=C2Oc3c(C(C)=O)c(O)c(C)c(O)c3C2(C)C1=O", "note": "(stereo in doubt) [Usnic Acid]", "inhibition of cell viability": 0.273}, {"smiles": "C=CCc1ccc(O)c(OC)c1", "note": "[Eugenol]", "inhibition of cell viability": -0.184}, {"smiles": "CC1(C)[C@@H](O)CC[C@]2(C)[C@H]3C(=O)C=C4[C@@H]5C[C@@](C)(C(=O)O)CC[C@]5(C)CC[C@@]4(C)[C@]3(C)CC[C@@H]12", "note": "[Enoxolone]", "inhibition of cell viability": -0.0418}, {"smiles": "C=CC1=C(C)/C(=C/c2[nH]c(Cc3[nH]c(/C=C4\\NC(=O)C(C)=C4C=C)c(C)c3CCC(=O)O)c(CCC(=O)O)c2C)NC1=O", "note": "[Bilirubin]", "inhibition of cell viability": 0.0432}, {"smiles": "CC1(C)CC[C@]2(C)CC[C@]3(C)C(=CC[C@@H]4[C@@]5(C)CC[C@@H](O)[C@](C)(C(=O)O)[C@@H]5CC[C@]43C)[C@@H]2C1", "inhibition of cell viability": 0.314}, {"smiles": "OC[C@@H](O)[C@H](O)[C@H](O)[C@@H](O)CO", "note": "[Dulcitol]", "inhibition of cell viability": -0.284}, {"smiles": "CC1CCC(C(C)C)C(O)C1", "note": "(racemic) [DL-Menthol]", "inhibition of cell viability": 0.0236}, {"smiles": "C=C1CC[C@H]2C(=C)CC[C@H]3C(=C)C(=O)O[C@@H]3[C@@H]12", "note": "[Dehydrocostus Lactone]", "inhibition of cell viability": "0.992 (active)"}, {"smiles": "Cc1cc2nc3c(=O)[nH]c(=O)nc-3n(C[C@H](O)[C@H](O)[C@H](O)COP(=O)(O)O)c2cc1C", "note": "[Flavin mononucleotide]", "inhibition of cell viability": 0.0137}, {"smiles": "CC(C)=CCC/C(C)=C/CC/C(C)=C/CC/C(C)=C/CC1=C(C)C(=O)c2ccccc2C1=O", "note": "[Menatetrenone]", "inhibition of cell viability": -0.0024}, {"smiles": "C[C@@H]1O[C@@H](O[C@@H]2[C@@H](O)[C@H](OCCc3ccc(O)c(O)c3)O[C@H](CO)[C@H]2OC(=O)/C=C/c2ccc(O)c(O)c2)[C@H](O)[C@H](O)[C@H]1O", "note": "[Verbascoside]", "inhibition of cell viability": 0.0855}, {"smiles": "C=CCSC[C@H](N)C(=O)O", "note": "[S-allyl-L-cysteine]", "inhibition of cell viability": -0.0574}, {"smiles": "O=c1c(O)c(-c2ccc(O)c(O)c2)oc2cc(O)cc(O)c12", "note": "[Quercetin]", "inhibition of cell viability": "0.68 (active)"}, {"smiles": "CC1(C)CC[C@]2(C(=O)O)CC[C@]3(C)C(=CC[C@@H]4[C@@]5(C)CCC(=O)C(C)(C)[C@@H]5CC[C@]43C)[C@@H]2C1", "note": "[Oleanonic Acid]", "inhibition of cell viability": 0.342}, {"smiles": "CC(C)(CO)[C@@H](O)C(=O)NCCC(=O)NCCSSCCNC(=O)CCNC(=O)[C@H](O)C(C)(C)CO", "note": "[D-Pantethine]", "inhibition of cell viability": -0.262}, {"smiles": "COc1c(O)cc2oc3cc(O)c(CC=C(C)C)c(O)c3c(=O)c2c1CC=C(C)C", "note": "[Mangostin]", "inhibition of cell viability": "1 (active)"}, {"smiles": "CC1(C)CC[C@]2(C(=O)O[C@@H]3O[C@H](CO[C@@H]4O[C@H](CO)[C@@H](O)[C@H](O)[C@H]4O)[C@@H](O)[C@H](O)[C@H]3O)CC[C@]3(C)C(=CC[C@@H]4[C@@]5(C)CC[C@H](O[C@@H]6OC[C@H](O)[C@H](O)[C@H]6O)[C@@](C)(CO)[C@@H]5CC[C@]43C)[C@@H]2C1", "note": "[Asperosaponin Ⅵ]", "inhibition of cell viability": 0.0344}, {"smiles": "COc1ccc(C(C)=O)c(O)c1", "note": "[Paeonol]", "inhibition of cell viability": 0.0334}]}]}
